About 79,000 compounds went through this panel and 15% of them were active in at least one assay; those are over-represented in the sample as a whole. Unmarked numbers belong to inactive results. The source made the active and inactive calls. Cut-off read from the data, not from the text of the source: active = growth inhibition above about 70%; inactive = the rest.

The nature of test [1]: NCI Yeast Anticancer Drug Screen. Data for the rad50 strain (AID 155).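 Note: 0% = growth of vehicle-only cultures of the same strain.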 Particulars: S. cerevisiae rad50 strain growth inhibition, stronger effect = higher value. A digest of the protocol: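 Compounds were tested on a yeast strain with an engineered DNA damage repair alteration; the reported value is growth inhibition normalised to vehicle treatment.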
The nature of test [2]: NCI Yeast Anticancer Drug Screen. Data for the mec2-1 strain (AID 157). Particulars: S. cerevisiae mec2-1 strain, stronger effect = higher value. A digest of the protocol: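 Yeast mec2-1 mutant treated with compound. Readout: growth inhibition vs vehicle controls.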
Test [3] in a line: NCI Yeast Anticancer Drug Screen. Data for the sgs1 mgt1 strain (AID 161).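 Note: 0% = growth of cultures given vehicle only.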 Particulars: S. cerevisiae sgs1 mgt1 strain, stronger effect = higher value. A digest of the protocol: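 Inhibition of yeast growth, normalised to vehicle-treated controls, is reported for a strain bearing genetic alterations in DNA damage repair.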
Test [4] is described as follows: NCI Yeast Anticancer Drug Screen. Data for the cln2 rad14 strain (AID 165).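 Note: 0% = growth equal to vehicle treated cultures.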 Particulars: S. cerevisiae cln2 rad14 strain, stronger effect = higher value. The essentials:
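cln2 rad14 yeast strain; compound exposure; growth inhibition read vs vehicle controls.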

A short description of test [5]: NCI Yeast Anticancer Drug Screen. Data for the bub3 strain (AID 167). Particulars: S. cerevisiae bub3 mutant strain, stronger effect = higher value. The essentials:
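Growth of a checkpoint-deficient yeast mutant is measured after compound exposure. Values represent inhibition relative to vehicle.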

The nature of test [6]: NCI Yeast Anticancer Drug Screen. Data for the mlh1 rad18 strain (AID 175). The settings on record: S. cerevisiae mlh1 rad18 strain growth inhibition, stronger effect = higher value. The essentials:
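Yeast w/ defined DNA-repair lesions; compound exposure; growth vs vehicle controls → % inhibition.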

The mark [7] stands for this setting: at 5.0 µM (retest, dose inferred, filed as 0.5).
Setting [8] is: at 50.0 µM (retest, dose inferred, filed as 5.0).

On to `Cc1ccc(/C=N/NS(=O)(=O)c2ccccc2)c(C)c1`, for which the growth inhibition in test [1] (setting [7]) is -27%; in test [1] (setting [8]), 25%; in test [1] (at 50.0 µM) it was 30.6%; in test [2] (setting [7]), -10%; in test [2] (setting [8]), 1%; in test [2] (at 50.0 µM), 18.9%. Besides, the growth inhibition in test [3] (setting [7]) is 1%; in test [3] (setting [8]), 15%; in test [3] (at 50.0 µM), 15%; in test [4] (setting [7]), -23%; in test [4] (setting [8]), 42%; in test [4] (at 50.0 µM), -25.8%. Also, the growth inhibition was 3% in test [5] (setting [7]); 41% in test [5] (setting [8]); 11.1% in test [5] (at 50.0 µM); -11% in test [6] (setting [7]); 46% in test [6] (setting [8]); 36.9% in test [6] (at 50.0 µM).
As for `CC(C(=O)NN)C(O)C(C)(C)O` (stereo not drawn), the growth inhibition in test [1] (setting [7]) was 3%; in test [1] (setting [8]), -5%; in test [1] (at 50.0 µM), 58.7%; in test [2] (setting [7]), -5%; in test [2] (setting [8]) it was -10%; in test [2] (at 50.0 µM), 3.8%. For the same molecule, the growth inhibition in test [3] (setting [7]) was 1%; in test [3] (setting [8]) it was 3%; in test [3] (at 50.0 µM), -7.4%; in test [4] (setting [7]), 1%; in test [4] (setting [8]), -9%; in test [4] (at 50.0 µM), -47.5%. Further, the growth inhibition is -2% in test [5] (setting [7]); 1% in test [5] (setting [8]); -5.85% in test [5] (at 50.0 µM); 7% in test [6] (setting [7]); 4% in test [6] (setting [8]); 6.05% in test [6] (at 50.0 µM).
For `CC(=O)Nc1cccc(C(=O)O)c1`, the growth inhibition in test [1] (setting [7]) was 6%; in test [1] (setting [8]), -2%; in test [1] (at 50.0 µM) it was 1.3%; in test [2] (setting [7]), -1%; in test [2] (setting [8]), -4%; in test [2] (at 50.0 µM), 0%. Besides, the growth inhibition in test [3] (setting [7]) was -5%; in test [3] (setting [8]) it was 1%; in test [3] (at 50.0 µM) it was 5.75%; in test [4] (setting [7]) it was 4%; in test [4] (setting [8]) it was -1%; in test [4] (at 50.0 µM) it was 39.9%. The growth inhibition is 4% in test [5] (setting [7]); 7% in test [5] (setting [8]); 8.6% in test [5] (at 50.0 µM); 1% in test [6] (setting [7]); -3% in test [6] (setting [8]); -16.6% in test [6] (at 50.0 µM).
On to `O=[N+]([O-])c1c(Br)ncn1Cc1ccccc1`, for which the growth inhibition in test [1] (setting [7]) was 26%; in test [1] (setting [8]), 92% (active); in test [1] (at 50.0 µM), 68.8%; in test [2] (setting [7]), 22%; in test [2] (setting [8]) it was 98% (active); in test [2] (at 50.0 µM), 8.25%. Moreover, the growth inhibition in test [3] (setting [7]) is 14%; in test [3] (setting [8]), 90% (active); in test [3] (at 50.0 µM) it was 22.4%; in test [4] (setting [7]) it was 21%; in test [4] (setting [8]), 99% (active); in test [4] (at 50.0 µM), 7.5%. Further, the growth inhibition in test [5] (setting [7]) was 35%; in test [5] (setting [8]), 99% (active); in test [5] (at 50.0 µM) it was -4.85%; in test [6] (setting [7]) it was 49%; in test [6] (setting [8]) it was 94% (active); in test [6] (at 50.0 µM) it was 38.4%.
For `c1ccc(N=Nc2n[nH]c3ccccc23)cc1`, the growth inhibition was -144% in test [1] (setting [7]); 94% (active) in test [1] (setting [8]); 98.6% (active) in test [1] (at 50.0 µM); -51% in test [2] (setting [7]); 74% (active) in test [2] (setting [8]); 98.8% (active) in test [2] (at 50.0 µM). Further, the growth inhibition in test [3] (setting [7]) is -66%; in test [3] (setting [8]), 85% (active); in test [3] (at 50.0 µM) it was 92.6% (active); in test [4] (setting [7]) it was -59%; in test [4] (setting [8]) it was 29%; in test [4] (at 50.0 µM), 98% (active). Further, the growth inhibition is -65% in test [5] (setting [7]); 91% (active) in test [5] (setting [8]); 97.1% (active) in test [5] (at 50.0 µM); -119% in test [6] (setting [7]); 94% (active) in test [6] (setting [8]); 97% (active) in test [6] (at 50.0 µM).
Regarding `CC1=CC2N(C=C1)C(c1ccccc1)=NON2c1cc(C)ccn1` (stereo not drawn), the growth inhibition in test [1] (setting [7]) is -20%; in test [1] (setting [8]), -10%; in test [1] (at 50.0 µM), 24.7%; in test [2] (setting [7]), -23%; in test [2] (setting [8]), 14%; in test [2] (at 50.0 µM), 33%. The growth inhibition was -1% in test [3] (setting [7]); 23% in test [3] (setting [8]); 62.5% in test [3] (at 50.0 µM); -39% in test [4] (setting [7]); 7% in test [4] (setting [8]); 25.1% in test [4] (at 50.0 µM). In addition, the growth inhibition is -44% in test [5] (setting [7]); -14% in test [5] (setting [8]); 5.7% in test [5] (at 50.0 µM); -34% in test [6] (setting [7]); 38% in test [6] (setting [8]); 68.9% in test [6] (at 50.0 µM).
